Measurements as given in PubChem BioAssay (NCATS).
Unmarked numbers belong to inactive results. Active and inactive are the calls of the source. The call rests on the fitted dose curve; in most records, active means well fitted curve in the direction sought with a large enough effect (not every such curve was filed as active); inconclusive means small, poorly fitted or top-dose-only effect, or effect the other way, or another doubt; inactive means no such curve, though single readings can be large or run the other way.

Target: Pyruvate kinase PKM (Homo sapiens) (UniProt P14618)
Sequence (P14618 whole entry, looked up): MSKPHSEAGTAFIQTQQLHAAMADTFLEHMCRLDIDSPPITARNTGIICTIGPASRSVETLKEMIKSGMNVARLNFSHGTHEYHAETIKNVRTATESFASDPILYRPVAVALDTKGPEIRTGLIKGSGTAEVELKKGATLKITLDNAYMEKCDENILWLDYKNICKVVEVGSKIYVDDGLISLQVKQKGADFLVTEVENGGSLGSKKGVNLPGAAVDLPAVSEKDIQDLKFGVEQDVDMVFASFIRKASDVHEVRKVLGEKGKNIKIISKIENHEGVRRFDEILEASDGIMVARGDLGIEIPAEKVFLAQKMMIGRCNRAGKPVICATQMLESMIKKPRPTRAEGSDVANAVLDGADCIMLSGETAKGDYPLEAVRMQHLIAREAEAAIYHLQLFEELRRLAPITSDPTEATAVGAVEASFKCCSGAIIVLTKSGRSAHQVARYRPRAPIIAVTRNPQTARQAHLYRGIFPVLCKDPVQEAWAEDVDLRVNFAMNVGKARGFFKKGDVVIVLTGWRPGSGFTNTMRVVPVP
Experiment: qHTS Assay for Activators of Human Muscle Pyruvate Kinase (AID 954);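 further: 0% = uninhibited enzyme and -100% = no enzyme or full thiadiazolimine inhibition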
Conditions: purified human muscle pyruvate kinase, luciferase-coupled luminescence, 1 h; series mostly up to 57.5 µM; activity change, negative = inhibition: at the top concentration
Procedure: NIH Molecular Libraries Screening Centers Network [MLSCN]
NIH Chemical Genomics Center [NCGC]
Wael M. Rabeh, Lyudmila Nedyalkova and Hee-Wan Park [Structural Genomics Consortium, 100 College St. Toronto, Ontario, Canada]
Human pyruvate kinase muscle 2 enzyme was supplied as a highly purified (>95% pure) preparation by the Structural Genomics Consortium in Toronto (Ontario, Canada) and was assayed for its ability to generate ATP from ADP using phosphoenolpyruvate (PEP) as a substrate. ATP generation was detected in a coupled reaction by luciferase-mediated luminescence, an ATP-dependent process. Pyruvate kinase substrates, PEP and ADP, were present in the assay at Km and approximately […]-fold below Km respectively. The enzyme was assayed at an intermediate level of activity to screen for inhibitors and activators.
NCGC Assay Protocol Summary:
Three uL of substrate mix (final concentration, 50 mM imidazole pH 7.2, 50 mM KCl, 7 mM MgCl2, 0.5 mM PEP, 0.1 mM ADP, 0.01% Tween 20, 0.05% BSA) was dispensed into 1536 well plates. 23 nL of compound were delivered by a pin tool and 1 uL of enzyme mix (final concentration, 0.1 nM pyruvate kinase, 50 mM imidazole pH 7.2, 0.05% BSA) was added. Plates were incubated at room temperature for 1 hour. Two uL of detection and kinase stop mix (PKLight, Cambrex) was added, the plates centrifuged, and luminescence read by a ViewLux (Perkin Elmer) at 5 second exposure/plate. Data were normalized to the uninhibited and AC100 inhibition (no enzyme or 110 uM N-methyl-2,3-diphenyl-1,2,4-thiadiazol-5-imine; CID: 682802; LOPAC-S-4063). To monitor activation, 0.3 nM pyruvate kinase was included in one control column.

SMILES | activity change, negative = inhibition | outcome
CNCCC=C1c2ccccc2CCc2ccccc21 | -23.8% | 
CCCC1O[C@@H]2C[C@H]3[C@@H]4CCC5=CC(=O)C=C[C@]5(C)[C@H]4[C@@H](O)C[C@]3(C)[C@]2(C(=O)CO)O1 (stereo partly drawn) | -2.26% | 
CN1CCC[C@@H]1c1cccnc1 | -6.65% | 
CC(C)COC(=O)OCN1C(=O)CN(CCN2CC(=O)N(COC(=O)OCC(C)C)C(=O)C2)CC1=O | -21% | 
C[C@]12CC[C@@H]3c4ccc(O)cc4CC[C@H]3[C@@H]1CC[C@@H]2O | 5.31% | 
C[C@@H]1C(=O)NC2=Nc3cccc(Cl)c3CN21 | -14.3% | 
Nc1cc(Cl)c(NC2=NCCN2)c(Cl)c1 | -20.4% | 
CCCn1c(=O)[nH]c(=O)c2[nH]cnc21 | 5.11% | 
Oc1ccc(O)cc1 | -9.58% | 
COc1cc(NS(C)(=O)=O)ccc1Nc1c2ccccc2nc2ccccc12 | -23.8% | 
CC(C)NC[C@@H](O)COc1cccc2ccccc12 |  | inactive
N[C@@H](Cc1cnc[nH]1)C(=O)O | -3.64% | 
CN1[C@@H]2CC[C@H]1CC(OC(=O)c1c[nH]c3ccccc13)C2 (stereo partly drawn) | -28.4% | 
Oc1cc(O)c2c(c1)O[C@H](c1ccc(O)c(O)c1)[C@H](O)C2 | -23.2% | 
C[N+]1(CCCCC[N+]2(C)CCCC2)CCCC1 | -3.98% | 
O=C(O)c1cc2cc(Cc3cccnc3)ccc2o1 | -27.6% | 
O=C1CCC(c2ccc(-n3ccnc3)cc2)=NN1 | -12.4% | 
C1CCc2nnnn2CC1 | -24.9% | 
